Source: PubChem BioAssay
Only some compounds are listed: those with a hit (about 2.4% of all), similar ones and a draw of the others.
D2 ag-1 – activates the human D2 dopamine receptor | P14416 | HEK293 T-REx D2 cells, calcium flux agonist mode | activation, % at 2 µM | 340,000 tested, 0.53% active | AID 485358;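 active = activation over 3 SD above normal in the single-dose calcium agonist read, cut at about 30% in these data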
Target sequence (P14416 whole entry, looked up): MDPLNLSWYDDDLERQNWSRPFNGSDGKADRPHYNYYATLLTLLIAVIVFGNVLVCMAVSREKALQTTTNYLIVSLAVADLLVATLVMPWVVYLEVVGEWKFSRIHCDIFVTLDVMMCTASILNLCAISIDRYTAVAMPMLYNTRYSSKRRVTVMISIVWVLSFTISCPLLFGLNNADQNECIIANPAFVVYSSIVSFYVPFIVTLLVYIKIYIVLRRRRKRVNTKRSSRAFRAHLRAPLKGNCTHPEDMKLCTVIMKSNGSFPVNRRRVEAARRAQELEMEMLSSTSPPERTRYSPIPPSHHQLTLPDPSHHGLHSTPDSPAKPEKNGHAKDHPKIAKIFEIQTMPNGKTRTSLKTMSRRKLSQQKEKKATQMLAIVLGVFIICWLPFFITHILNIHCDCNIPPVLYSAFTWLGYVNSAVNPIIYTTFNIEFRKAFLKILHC
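Tetracycline-induced HEK293 Trex cells with D2 receptor force-coupled to calcium signaling, plated overnight at 30 C and loaded with no-wash calcium dye. Calcium flux read kinetically for 180 s after compound addition; responses flag agonists.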
D2 ag-2 – agonists of human D2 dopamine receptor (beta-arrestin) | P14416 | activation, % (no concentration beside the values) | 360,000 tested, 0.084% active | DiscoveRx PathHunter D2 beta-arrestin, luminescence, 90 min; 100% = 57 uM dopamine signal; in the data active = activation above about 40%; inconclusive = between about 15% and that limit
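DiscoveRx PathHunter D2 beta-arrestin cells (2,100/well) attached overnight, then compound-stimulated 90 min at 37 C in HBSS/10 mM HEPES/0.1% Tween-20 buffer; beta-galactosidase complementation read by luminescence after 1 h at ambient temperature. Dopamine 57 uM final (EC100) as control.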
D2 PAM-1 – positive allosteric modulators of human D2 dopamine receptor | P14416 | DiscoveRx D2 beta-arrestin cells, luminescence, 90 min; 100% = 57 uM dopamine signal | potentiation, % (no concentration beside the values) | 360,000 tested, 0.23% active | AID 624464; in the data active = potentiation above about 50%; inconclusive = mostly about 30% to 49%
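PathHunter beta-arrestin assay in DiscoveRx D2 cells. Compounds were added with an EC20 of dopamine (50 nM final) for 90 min at 37 deg C. Luminescence was read 1 h after detection reagent, with 57 uM dopamine as the EC100 control.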
D2 PAM-2 – positively modulates the human D2 dopamine receptor allosterically | HEK293 T-REx D2, calcium flux, EC20 dopamine potentiation | AID 485347 | P14416 | potentiation, % at 10 µM | 340,000 tested, 0.34% active;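 active = potentiation over 3 SD above the plate norm, cut at about 30% in these data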
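Potentiation of an EC20 dopamine calcium response is measured in a force-coupled, tetracycline-inducible Hek293 Trex D2 line. Compound-only kinetic reads over 180 s flag agonists before dopamine addition.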
D2 antagonist – D2 dopamine receptor (human) antagonism. AID 485344. HEK293 TREx D2 cells, calcium flux, dopamine EC80. inhibition, % at 10 µM. P14416. 340,000 tested, 2% active; in the data active = inhibition above about 30%; inactive = below that, where a call was filed
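Cells plated overnight at 30 C with tetracycline; no-wash calcium dye, 30–90 min RT; 10 s baseline; compound pinned; 180 s read; EC80 dopamine added; another 180 s read.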
Of the large screens only hits and unclear results are named; the others gave an inactive call; ! = not active in a repeat.

CCOC(=O)CSc1nc2cc3c(cc2c(=O)n1Cc1ccc(C(=O)NCCc2ccc(OC)c(OC)c2)cc1)OCO3	none (no result: D2 ag-2, D2 PAM-1, D2 antagonist)
COc1ccc(-c2c(-c3ccccc3)c(C(=O)C(=O)NCCCN(C)C)n3ccc4cc(OC)c(OC)cc4c23)cc1OC	D2 antagonist 48
Cc1cccc(C(=O)N2CCCC(N3CCN(c4cccc(Cl)c4)CC3)C2)n1 (centres undefined)	none
Cc1nc(-[n+]2nc(-c3ccncc3)nn2-c2ccccc2)sc1C	none (no result: D2 ag-1, D2 PAM-2, D2 antagonist)
COc1ccccc1/C=C/CN1CCC(Oc2ccc(C(=O)N3CCCC3)cc2)CC1	D2 antagonist 47.1
COc1ccc(NC(=O)c2cc(-c3ccccc3Cl)on2)cc1	none
C[C@H](NC(=O)c1ccccc1)C(=O)N1CCN(c2ccccc2)CC1	D2 antagonist 30
CC(=O)c1ccc(NC(=O)[C@@H]2CCCN2C2=NS(=O)(=O)c3ccccc32)cc1	D2 antagonist 37
CC1CN(C(=O)c2cc3ccccc3cc2O)CC(C)O1 (centres undefined)	none (no result: D2 ag-1, D2 PAM-2, D2 antagonist)
CCCSC1=C(C#N)C(c2ccc(OC)cc2)C2=C(CC(C)(C)CC2=O)N1 (centres undefined)	D2 antagonist 42
O=C(CNC(=O)c1ccc2c(c1)OCCO2)N/N=C/c1ccco1	none
CC(CN1c2ccccc2Sc2ccccc21)N(C)C (centres undefined)	D2 antagonist 54
C#CCN(C)Cc1ccccc1	D2 antagonist 31.9
COc1ccc(S(=O)(=O)N2CCOC23CCN(C(=O)c2ccccc2OC)CC3)cc1	none
CCOc1cc(/C=N\NC(=O)OC(C)(C)C)ccc1OC(=O)c1ccco1	D2 antagonist 31
CCC(C)NCCCOc1cc(Cl)ccc1Cl (centres undefined)	D2 antagonist 80.0
Cc1sc2nc(SCc3nc(-c4ccccc4)no3)n(-c3ccccc3)c(=O)c2c1C	D2 PAM-2 33.7
CC(=O)N(Cc1c(C#N)c2ccccc2n1C)c1ccccc1	none
C=CCOC(=O)c1cc(-c2ccc(/C=C3\C(=O)NC(=O)C(C#N)=C3C)o2)ccc1Cl	none
CCCC(c1nnnn1Cc1ccc(F)cc1)N1CCN(C2CCCCC2)CC1 (centres undefined)	none
CCOC(=O)CN(C(=O)CSc1nnc2c(n1)[nH]c1ccc(F)cc12)c1ccccc1	D2 antagonist 72
COc1cccc(OC)c1OCCN1CCCC1	none
CCCC(=O)N(CCN(C(=O)CCC)c1ccccc1)c1ccccc1	D2 PAM-2 31
COc1ccc(OCc2cc(C(=O)N[C@H]3CCCCNC3=O)no2)c(Cl)c1	none
O=C1/C(=C\c2cc(Cl)c(O)c(Cl)c2)SC(=S)N1Cc1ccccc1	D2 antagonist 69.4
COc1ccccc1N1CCN(CC(O)COc2c(OC)cccc2OC)CC1 (centres undefined)	D2 antagonist 123
CC(C)Oc1ccc(CNC(=O)CN2C(=O)c3cccnc3Oc3ccc(Cl)cc32)cc1	none (no result: D2 ag-2, D2 PAM-1, D2 antagonist)
CSc1ccc(/C=C/C(=O)OCC(=O)NC2CCCC2)cc1	none (no result: D2 ag-1, D2 PAM-2, D2 antagonist)
CC(Cc1ccc(Cl)cc1)N1CCC(n2nccc2NC(=O)C2CCCC2)CC1 (centres undefined)	D2 antagonist 31.1
O=C(CN1CCN(S(=O)(=O)c2ccc(Cl)cc2)CC1)Nc1ccc(F)cc1F	D2 antagonist 39
Cc1ccc(S(=O)(=O)N(C)C)cc1NC(=S)NCc1ccco1	D2 antagonist 39.7 (no result: D2 PAM-2)
COc1ccc(OC)c(NCc2nnc(-c3ccccc3)o2)c1	none
COc1ccc(S(=O)(=O)N2CCN(Cc3nc4ccc(C)cc4o3)CC2)cc1OC	none (no result: D2 ag-2, D2 PAM-1, D2 PAM-2, D2 antagonist)
O=C(COc1ccccc1-c1ccccc1)N/N=C/c1cccc2ccccc12	none
CCN(CC)c1ccc(/C=C2/C(=O)c3ccc(C(=O)O)cc3C2=O)cc1	D2 ag-1 84
COc1ccc(NC(=O)COC(=O)CCCOc2ccc(Cl)cc2Cl)cc1	D2 antagonist 39.7
O=C(CN1CCc2ccccc2C1)Nc1ccccc1C(F)(F)F	D2 ag-1 34
FC(F)(F)c1cccc(N2CCN(Cc3ccoc3)CC2)c1	D2 antagonist 103
CCOC(=O)C1CCN(S(=O)(=O)c2ccc(N3CCCCS3(=O)=O)cc2)CC1	none (no result: D2 ag-2, D2 PAM-1, D2 antagonist)
COc1ccc(C(=O)O/N=C(\N)Cc2ccc(Cl)c(Cl)c2)cc1OC	D2 ag-2 inconclusive, D2 PAM-1 118.4
C[C@@H]1C2CC(C/C2=N\NC(=O)c2ccncc2)C1(C)C (some centres undefined)	D2 antagonist 36
O=C1Nc2ccccc2CCc2ccccc21	D2 antagonist 36
Cc1ccc(NC2=C/C(=N/S(=O)(=O)c3cccs3)c3ccccc3C2=O)cc1	D2 PAM-1 57.8
CCCCN(CC)Cc1c(O)ccc2c(-c3ccccc3)cc(=O)oc12	none
CC1=CC(=O)C(C(C)=Nc2cccc(Cl)c2)C(=O)O1 (centres undefined)	none (no result: D2 ag-1, D2 PAM-2, D2 antagonist)
O=C(Cn1c(=O)oc2ccccc21)NCc1ccccc1Cl	none (no result: D2 ag-2, D2 PAM-1, D2 antagonist)
Cc1c(Cl)cccc1NC(=O)CN1CCN(CCO)CC1	D2 antagonist 31.3
CCc1nnc(NC(=O)C(C)N2C(=O)C3C4C=CC(C4)C3C2=O)s1 (centres undefined)	D2 antagonist 32.8
Cc1cccc(C(=O)NCC(=O)OCCOc2ccccc2Cl)c1	none
Cc1ccc(S(=O)(=O)Oc2ccccc2N2C(=O)C3CC=CCC3C2=O)cc1 (centres undefined)	D2 antagonist 40.4
COC(=O)c1sc2cccc(F)c2c1S(=O)(=O)N1CCN(c2ccc(F)cc2)CC1	none (no result: D2 ag-2, D2 PAM-1, D2 antagonist)
CCCN1CCC(NC(=O)Nc2cc(Cl)ccc2OC)CC1	D2 antagonist 85
CCCCNC(=O)CN1C(=O)c2c(c3ccccc3n2C)C1c1ccc(OC)cc1 (centres undefined)	none (no result: D2 ag-2, D2 PAM-1, D2 PAM-2, D2 antagonist)
CN1CCN(C(c2ccc(F)cc2)c2nnnn2Cc2cccs2)CC1 (centres undefined)	none (no result: D2 ag-1, D2 PAM-2, D2 antagonist)
Cc1nnc(NC(=O)CCC2CCCCC2)s1	none (no result: D2 ag-1, D2 PAM-2, D2 antagonist)
COc1cc(OC)c(C2=NOC(C(=O)NCc3cccnc3)C2)cc1Cl (centres undefined)	D2 PAM-1 54
O=C1C2C3C=CC(CC3)C2S(=O)(=O)C2C3C=CC(CC3)C12 (centres undefined)	none (no result: D2 ag-1, D2 PAM-2, D2 antagonist)
Cc1cc(NC(=O)CCN2CCC(C)CC2)ccc1Br	D2 antagonist 39
CCCC(=O)N1CCc2cc(-c3nc(N)sc3C)ccc21	none
CCCCCCOC(=O)C(C#N)c1nc2ccccc2nc1N1CCCCC1 (centres undefined)	D2 PAM-2 35
Cc1cc(C)cc(N2C(=O)C3C4C=CC(C4)C3C2=O)c1 (centres undefined)	D2 PAM-2 37 (no result: D2 ag-1, D2 antagonist)
CC1=C(C(=O)NCCN2CCN(C)CC2)C2(CCC(C)CC2)OC1=O (centres undefined)	D2 antagonist 61
